Screens deposited in PubChem BioAssay by Broad Institute.
The entries come from a sample that favours hits as a whole.
Tgondii IFNg – T. gondii growth inhibition under IFN-gamma; Toxoplasma gondii growth in IFN-gamma-treated host cells; stronger effect = lower value; activity change, negative = inhibition, % (concentration not given with the values); 69,000 tested, 3.8% active; AID 1259416; in the data active = activity change below about -70%, passing the limit was not always enough;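 also: host cells are HeLa cells infected with Toxoplasma gondii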
Numbers without * were called inactive; i = inactive; ! = not confirmed by another sample.

SMILES | Tgondii IFNg
Cc1nn(Cc2nc(-c3ccc(NC(=O)c4ccc(F)cc4)cc3)oc2C)c(C)c1C | 112
COc1ccc(S(=O)(=O)N2CCC3(CC2)Nc2ccccc2-n2cccc23)cc1 | 6
COc1ccc(Cc2n[nH]c(=O)n2-c2ccc(OC)cc2C)cc1 | -2
CC(=O)N1CCc2c(nc(-c3ccccn3)nc2NCCc2ccc(F)cc2)C1 | -41
COc1ccc(CNCC2OCCc3cn(CC4CCOCC4)nc32)cc1 (configuration not stated) | -1
Nc1cc(-c2cn[nH]c2C2CCCN(S(=O)(=O)c3ccccc3)C2)ccn1 (configuration not stated) | -39
Cc1cccc(NC2COC3(CCCN(Cc4nccn4C)C3)C2)c1 (configuration not stated) | 340
Cc1cccc(CC(=O)N(C)CC2Cc3ccccc3O2)c1 (configuration not stated) | -13
Cn1ccc2cc(CCC(=O)NCc3ccccn3)ccc21 | -59
O=C(Nc1ccc([N+](=O)[O-])cc1Cl)c1cc(Cl)ccc1O | -76*!
Cc1ccc2c(c1)oc(=O)n2CCNC(=O)CCc1nn(C)c(=O)c2ccccc12 | 2
CC(Cc1cnccn1)NC(=O)C1(N(C)Cc2ccccc2)Cc2ccccc2C1 (configuration not stated) | 11
COc1ncccc1-c1nn(C)c2ccc(C)cc12 | 7
COc1ccccc1-c1cc2c(=O)n(Cc3nc(-c4cccc(OC)c4OC)oc3C)ccn2n1 | -19
Cc1[nH]c(=O)[nH]c(=O)c1CSCC(=O)O | 58
c1ccc2oc(CN3CCCn4cncc4C3)cc2c1 | -25
CNc1ncc(CN(C)C(=O)c2csc(C)n2)cn1 | -51
COc1ccc2c(c1)OCC(Cc1ccc(OC)c(O)c1)C2=O (configuration not stated) | -75*
CCOC[C@]12COC[C@H]1CN(C(=O)COc1ccccc1)C2 | i
NC(=O)Cc1csc(NC(=O)C2CC(c3ccccc3Cl)=NO2)n1 (configuration not stated) | -7
CCOC(=O)c1[nH]c(C)c(CN2CC3CCCN3C[C@@H]2C)c1C (some centres not stated) | -18
CC(C)C(=O)NCc1csc(C2CCCN(C(=O)c3ccc(F)c(F)c3)C2)n1 (configuration not stated) | 19
C(=C\c1ccccc1)/CN1CCN(C(c2ccccc2)c2ccccc2)CC1 | 14
OC1CCC(Nc2ncc3nc(Nc4c(F)cc(F)cc4F)n([C@H]4CCOC4)c3n2)CC1 (some centres not stated) | -73*
OC1(C(F)(F)F)CC(c2cc3ccccc3o2)=NN1 (configuration not stated) | -28
SMILES | Tgondii IFNg
O=C(CN1C(=O)CCc2cc(S(=O)(=O)N3CCCCC3)ccc21)Nc1cccc(Cl)c1 | -88*
Cc1cc(-c2ccsc2)nc(C2CCN(C(=O)c3cc(C(F)(F)F)nn3C)CC2)n1 | -30
Cc1ccccc1-c1nc(Cn2c(=O)cc(C(=O)N3CCCCC3)c3ccccc32)c(C)o1 | 4
COc1ccccc1NC(=O)CN1CCC2(CC1)N=C(c1ccc(C(C)(C)C)cc1)C(=O)N2 | 10
CCN(CC)CCN(Cc1ccc(-c2ccc(C(F)(F)F)cc2)cc1)C(=O)Cn1c(SCc2ccc(F)cc2)nc(=O)c2c1CCC2 | -76*
COCC(=O)Nc1ccc2c(c1)OC[C@@H](C)N(C(=O)Nc1ccccc1F)C[C@@H](C)[C@H](OC)CN(C)C2=O | 29
Cc1nn(-c2ccccc2)nc1C(=O)ONC(=O)Cc1ccccc1 | 37
CCCN1CCC2C(C[C@@H](CN(C)C)N2c2nccs2)C1 (some centres not stated) | 63
CC1=C(C(=O)NCCCN2C(C)CCCC2C)C2(CCN(Cc3ccccc3)CC2)OC1=O (configuration not stated) | 80
Cn1c2ccccc2c2c3c(c4c5ccccc5n(CCC#N)c4c21)CNC3=O | -63
O=C(Cn1ncc2c(N3CCN(c4ccccc4)CC3)ncnc21)Nc1ccc(F)cc1F | 125
CC(C)CC(NS(=O)(=O)c1ccc2[nH]c(=O)ccc2c1)C(=O)N1CCC(C)CC1 (configuration not stated) | -13
CCCC(=O)Nc1ccc2c(c1)CCC(=O)N2CCC | 59
CCN1C(=O)CCc2cc(NC(=O)c3ccc(F)cc3Cl)ccc21 | 52
CNS(=O)(=O)c1ccc(CN2CCCC2c2ccc(F)cc2)cc1 (configuration not stated) | 6
O=C(c1ccnnc1)N1CCC2(CCC(=O)N2CC2CC2)CC1 | -43
CN(C)C(=O)N1CCC(c2cc3c(ncn3C)c(NCc3ccccc3)n2)CC1 | 5
CN(C)C1CCN(Cc2cc3n(n2)CCCNC3)C1 (configuration not stated) | 10
O=C(Nc1ccc(F)cc1)Nc1nc(SCc2ccc(F)cc2)ns1 | -110*
Cc1cc(Cc2cccc(F)c2)cc(C2CCN(C(=O)c3n[nH]c4c3CCCCC4)CC2)n1 | -111*
CC1Cc2ccccc2N1C(=O)CSc1nnc(NC(=O)c2c(F)cccc2F)s1 (configuration not stated) | 23
FC(F)(F)c1ccnc(NCc2ccc3c(c2)OCO3)n1 | 51
CCn1ncnc1-c1c(-c2ccccc2)ncn1CCc1cccs1 | -1
COc1ccc(CNC(=O)Cn2c(=O)n(Cc3ccc(F)cc3)c(=O)c3ccccc32)cc1 | -73*
CN1CC(=O)N(c2cnn(C)c2)CC12CCN(CC1CCOCC1)C2 (configuration not stated) | -1
SMILES | Tgondii IFNg
Cc1ccc(S(=O)(=O)Nc2ccc3c(c2)C(=O)N([C@H](C)CO)C[C@@H](C)[C@H](CN(C)S(=O)(=O)c2cccs2)OCCCC[C@H](C)O3)cc1 | -131*
C1CCC(C(CC2CCCCN2)C2CCCCC2)CC1 (configuration not stated) | -96*!
Cc1ccc(C(=O)NCCc2sc(-c3ccc(Cl)cc3)nc2C)cc1 | -82*
Cc1cnn(CCC(=O)N2CCCN(Cc3ccc(F)cc3)C(C(C)C)C2)c1 (configuration not stated) | -5
COc1ccc(S(=O)(=O)N2CCC(c3nc(C(=O)N(C)C)c(C)o3)CC2)cc1 | -5
COc1ccc(-c2ccnc(SCC(=O)Nc3ccccc3)n2)cc1 | -23
Cc1ccc(CN2CC[C@@H](N(C)C(C)C)[C@H]2Cc2ccccc2)s1 | -35
CCn1ncnc1CN1CCC(c2nn(C)c(=O)n2-c2ccccc2)CC1 | -74*
Cc1c(S(=O)(=O)N2CCN(c3nsc4ccccc34)CC2)cnn1C(F)F | 15
Cc1c(NCc2cccnc2)cccc1C(=O)N1C[C@@H](C)O[C@@H](C)C1 | -83*
CN(C)CCNC(=O)C1Cc2nc(-c3ccccc3)sc2N1CC1CC1 (configuration not stated) | 10
O=C(O)CCC(=O)N1CCC2C1CC(=O)N2c1cccnc1 (configuration not stated) | -3
N#Cc1cccc(-c2ccc(C3[C@@H]4CN(Cc5ccccc5)C[C@H]3N4)cc2)c1 (some centres not stated) | -21
O=C(Cn1ncc2c(N3CCCC3)ncnc21)Nc1cc(F)cc(F)c1 | -54
O=C(NCc1ccco1)c1c(O)c2cccnc2n(-c2cccc(F)c2)c1=O | 183
Cc1ccsc1CN1C[C@H]2COC[C@@]2(CNC(=O)c2cccnc2)C1 | -10
Cc1cccc(C)c1NC(=O)c1c(O)c2ccccc2n(-c2ccccc2)c1=O | -105*
CCCc1sc(Nc2ccc(C(=O)OC)cc2)nc1-c1ccccc1 | 91
O=C(c1nc(-c2cccc(F)c2)n2c1CCCCC2)N1CCN(c2ncccn2)CC1 | 6
O=C(Nc1ccccc1)c1cc2n(n1)CCN(C(=O)c1csnn1)C2 | 39
O=C(c1ccc2c(c1)OCO2)N1CCCCC1 | -4
CCc1ccccc1NC(=O)N1CCc2nc(-c3ccc(C)cc3)sc2C1 | -3
CC(C)COc1ccc(-c2noc(-c3c(O)c4ccccc4n(C)c3=O)n2)cc1 | 40
COCCN1C(=O)CCc2cc(NS(=O)(=O)c3ccc(F)c(C)c3)ccc21 | -20
CCOc1cc(C(=O)N2CCc3c([nH]c4ccccc34)C2c2ccccc2)cc(OCC)c1OCC (configuration not stated) | -115*
O=C(NCc1ccccc1)c1c(O)c2cccnc2n(-c2ccccc2)c1=O | 5
Cc1oc(-c2ccc(C(=O)N3CCC(C)CC3)cc2)nc1CN1CCc2ccccc21 | 94
